# NTR1 agonist = agonists of human NTR1, primary screen, imaging, U2OS cells, beta-arrestin-GFP, high content | activation, % at 20 µM | AID 493036, 2011 | 0.17% of 330,000 active | Neurotensin receptor type 1 (Homo sapiens), P30989 | NTR1-U2OS beta-arrestin-GFP spot imaging, agonist mode;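 active means activation at or above 40% of the spot to cytoplasm intensity ratio, with at least 20 cells analyzed; inconclusive means wells under 20 cells, flagged as cytotoxic or low count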
# VLA-4 inh = inhibition in human VLA-4 binding assay, primary screen, VLA-4 allosteric modulator project, MLPCN library, flow cytometry, VLA-4 expressing cells | inhibition, % (about 7 µM as worked out from the volumes in the protocol) | Integrin alpha-4 (Homo sapiens), P13612 | ligand binding flow cytometry | 0.2% of 330,000 active; in the data active means inhibition above about 50%
# AI-2 QS mod = Vibrio harveyi AI-2 quorum sensing modulators, primary screen, JMH597 strain, luminescence/OD600 ratio; Vibrio harveyi JMH597 AI-2 luminescence/OD600 ratio, 9 h; active compounds read low; strain lacks LuxN and CqsS sensors; 0 = neutral-control median; activity change, % at 7.5 µM; 0.4% of 300,000 active; AID 2094, 2009; in the data active means activity change below about -75%, passing the limit was not always enough; inconclusive means no clear call, values can overlap the other calls;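 further: luminescence divided by OD600 gain over 9 h not by final OD600 alone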
# Pemphigus Ab inh = inhibitors of pemphigus antibody binding to DSG3, primary screen, biochemical, bead-based, flow cytometry, scFv-GFP. Desmoglein-3 (Homo sapiens), P32926. DSG3-coupled beads, scFv-anti-DSG3-GFP binding; active compounds read low. binding (percent of control), % at 10 µM. 0.48% of 310,000 active;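 active means binding more than 3 SD below its plate's average and above zero; inconclusive means below that plate limit but binding exactly zero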;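 further: hits lower antibody fragment binding to DSG3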
# Target sequence (P32926 whole entry, looked up, the tested form may be a part): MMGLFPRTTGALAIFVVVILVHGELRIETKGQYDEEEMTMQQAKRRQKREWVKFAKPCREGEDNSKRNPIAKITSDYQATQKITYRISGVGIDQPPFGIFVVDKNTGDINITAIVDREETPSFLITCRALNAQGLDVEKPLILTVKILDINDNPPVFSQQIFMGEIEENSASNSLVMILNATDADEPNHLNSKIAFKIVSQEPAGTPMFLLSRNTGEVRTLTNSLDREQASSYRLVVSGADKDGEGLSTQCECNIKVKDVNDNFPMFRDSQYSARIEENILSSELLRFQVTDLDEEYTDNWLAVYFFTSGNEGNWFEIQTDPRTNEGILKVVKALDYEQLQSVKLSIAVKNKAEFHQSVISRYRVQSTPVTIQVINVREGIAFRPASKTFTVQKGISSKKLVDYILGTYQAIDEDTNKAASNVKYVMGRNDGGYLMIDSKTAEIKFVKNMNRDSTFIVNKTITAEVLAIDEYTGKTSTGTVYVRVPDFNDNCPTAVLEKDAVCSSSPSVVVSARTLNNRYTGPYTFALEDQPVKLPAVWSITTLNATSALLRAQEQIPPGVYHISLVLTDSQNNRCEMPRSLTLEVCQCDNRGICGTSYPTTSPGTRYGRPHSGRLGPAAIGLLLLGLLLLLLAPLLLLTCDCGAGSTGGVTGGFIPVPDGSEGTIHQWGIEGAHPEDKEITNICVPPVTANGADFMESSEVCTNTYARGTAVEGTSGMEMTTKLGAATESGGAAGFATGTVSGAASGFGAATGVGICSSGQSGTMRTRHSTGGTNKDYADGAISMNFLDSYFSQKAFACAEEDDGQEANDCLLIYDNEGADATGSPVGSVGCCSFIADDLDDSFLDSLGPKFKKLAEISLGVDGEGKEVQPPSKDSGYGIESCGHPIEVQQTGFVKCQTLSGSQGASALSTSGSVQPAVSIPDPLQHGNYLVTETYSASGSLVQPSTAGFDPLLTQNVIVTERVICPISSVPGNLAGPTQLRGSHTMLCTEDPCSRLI
# JMH597 growth = Vibrio harveyi growth inhibition, confirmation, counter-screen for AI-2 quorum sensing project, JMH597 strain, OD600 absorbance. AID 2726, 2010. shares compounds with AI-2 QS mod. 1% of 750 active. 9 h; lacks LuxN and CqsS sensors. growth inhibition, % at 7.5 µM;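 active means every replicate shows growth inhibition above 50%; inconclusive means at least half, but not all, replicates pass that cutoff; inactive means fewer than half of replicates pass it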
# BB721 const-QS lum = luminescence inhibition in constitutive-on V. harveyi, confirmation, counter-screen for LuxS inhibitor project, strain BB721, luminescence readout; shares compounds with AI-2 QS mod; Vibrio harveyi BB721 luminescence, 9 h; inhibition, % at 7.5 µM; 95% of 750 active;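 active means inhibition above about 80% in every replicate, not just on average, limit read from the data; inconclusive means at least half of replicates past the limit, but not all; inactive means fewer than half of replicates past the limit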
# BB721 growth rt = growth inhibition of V. harveyi BB721, confirmation, cytotoxicity control for AI-2 quorum sensing inhibitors, strain BB721, absorbance OD600; shares compounds with AI-2 QS mod; Vibrio harveyi BB721 growth, 9 h; growth inhibition, % at 7.5 µM; 3% of 750 active;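 active means every replicate shows growth inhibition above 50%; inconclusive means at least half but not all replicates above 50% inhibition; inactive means under half of replicates above 50% inhibition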
# JMH597 AI-2 mod = Vibrio harveyi AI-2 signaling luminescence modulation – JMH597 strain, confirmation; shares compounds with AI-2 QS mod; Vibrio harveyi JMH597 AI-2 quorum sensing luminescence, 9 h; luxN and CqsS knockout, AI-2 only; inhibition, % at 7.5 µM; 97% of 750 active;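 active means every replicate shows more than 75% inhibition of signal versus neutral control wells; inconclusive means half to three quarters of replicates exceed 75% inhibition; inactive means fewer than half of replicates exceed 75% inhibition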
# Numbers stand for hits; n = inactive; u = inconclusive; x = not tested or not shown. In the library only some 1.1% were active in any assay of this set; here they are far more common.
SMILES,NTR1 agonist,VLA-4 inh,AI-2 QS mod,Pemphigus Ab inh,JMH597 growth,BB721 const-QS lum,BB721 growth rt,JMH597 AI-2 mod
Cn1nc(C(F)(F)F)c2cc(NC(=O)OCc3ccc(C(C)(C)C)cc3)sc21,n,x,n,n,x,x,x,x
CCCCCc1nnc(NC(=O)Cn2cnc3ccccc3c2=O)s1,n,n,-94,n,n,98,n,99
O=C(/C=C/c1ccco1)NCc1ccc(F)cc1,n,n,-85,n,n,94,n,96
CNC(=O)c1cc2cccc(OC)c2oc1=O,n,n,n,n,x,x,x,x
O=C(CN1C(=O)c2ccccc2C1=O)Nc1cccc(Cl)c1,n,n,-93,n,n,99,n,99
O=C(CSc1ccccc1)Nc1ccc(S(=O)(=O)NCC2CCCO2)cc1 (stereo unspecified),n,n,-97,n,n,100,n,100
COc1ccc(S(=O)(=O)Nc2ccc(Nc3ccccc3)cc2)cc1,n,n,-97,n,68,100,n,100
CC(C)NC(=O)C(=O)NCc1ccccn1,n,n,n,n,x,x,x,x
O=C(NNC(=O)c1ccc(Br)o1)c1csc(N2CCOCC2)n1,n,n,x,n,x,x,x,x
Cc1cccc(-c2noc(CNC(=O)c3ccco3)n2)c1,n,n,-94,n,n,99,n,99
C=CCOc1ccc(C2NC(=O)c3ccccc3O2)cc1OC (stereo unspecified),x,x,x,n,x,x,x,x
CN(C)S(=O)(=O)c1ccc(NC(=O)COc2ncnc3c2cnn3-c2ccccc2)cc1,n,n,u,n,n,91,n,95
Cc1c(O)ccc(C(=O)COc2ccccc2F)c1O,n,n,u,n,n,88.6,n,92.5
C(=C\c1nc(-c2cccnc2)no1)/c1ccccc1,n,n,-95,n,n,98,n,99
O=C(O)c1cccnc1Sc1ccccc1Cl,n,x,n,n,x,x,x,x
CN(C)S(=O)(=O)c1ccc(NC(=O)c2cc(-c3cccs3)nc3ccccc23)cc1,n,n,n,n,x,x,x,x
Cc1cc(NC(=O)CN2C(=O)c3ccccc3C2=O)no1,n,n,u,x,n,84,n,87
Nn1c(SCC(=O)Nc2ccc(OC(F)F)cc2)nnc(Cc2ccccc2)c1=O,n,n,-92,n,n,96,u,97
Cc1cc(Oc2cccc3c2S(=O)(=O)N(C2CCCC2)CC(COCc2ccccc2)O3)cc(C)c1C (stereo unspecified),x,x,x,n,x,x,x,x
COC(=O)c1ccc(C)c(NC(=O)Cn2cnc3ccccc3c2=O)c1,n,n,-86.1,n,n,94.3,n,95.8
Cc1ccc(S(=O)(=O)c2ccc(C)cc2)cc1,n,n,-91.7,n,n,98.2,n,99.9
Cc1ccc(O)c(N/C=C/C(=O)c2ccc(F)cc2)c1,n,n,u,n,n,86,n,89
COc1ccc(S(=O)(=O)N2CCCCC2)cc1NC(=O)C1CC(=O)N(Cc2ccccc2)C1 (stereo unspecified),n,n,x,n,x,x,x,x
O=C(CN1C(=O)c2ccccc2C1=O)Nc1cccc(S(=O)(=O)Nc2ccccc2Cl)c1,n,n,-83,n,n,90,n,93
CNC[C@@H]1Oc2ccc(NC(=O)Nc3cccc4ccccc34)cc2C(=O)N([C@@H](C)CO)C[C@@H]1C,n,n,x,x,x,x,x,x
SMILES,NTR1 agonist,VLA-4 inh,AI-2 QS mod,Pemphigus Ab inh,JMH597 growth,BB721 const-QS lum,BB721 growth rt,JMH597 AI-2 mod
C[C@H](CO)N1C[C@H](C)[C@@H](CN(C)Cc2ccc(-c3ccccc3)cc2)OCc2cnnn2CCCC1=O,x,x,x,n,x,x,x,x
O=C(NC1CC2CCCC(C1)N2C(=O)Nc1ccc(Cl)c(C(F)(F)F)c1)C1CC1 (stereo unspecified),n,n,n,x,x,x,x,x
O=S(=O)(c1cccs1)N1CCN(CC(O)COc2cccc(Br)c2)CC1 (stereo unspecified),n,n,-82,n,n,88,n,93
O=C(CSc1ncnc2c1oc1ccccc12)Nc1nc2ccccc2s1,n,n,n,n,x,x,x,x
CC1=CC(C)(C(Cl)(Cl)Cl)C(C)=CC1=NO (stereo unspecified),x,x,x,n,x,x,x,x
CCOc1ccccc1C(=O)NCC(=O)NNC(=O)c1csc(N2CCOCC2)n1,x,x,x,n,x,x,x,x
Cc1cccc(/C(N)=N/OC(=O)c2cccc3ccccc23)c1,n,n,-85,x,n,97,u,98
O=C(Cn1cnc2c(nc3n2CCCCC3)c1=O)Nc1cccc(C(F)(F)F)c1,n,n,-86,n,n,95,n,96
C=C(C)CN=CC1(C)CCC(C)=CO1 (stereo unspecified),x,x,x,n,x,x,x,x
COc1ccc(CNC(=O)O[C@H]2C[C@@H]3C(=O)N(c4ccccc4)C(=O)[C@@H]3[C@@H]3CN(S(=O)(=O)c4ccc(C)cc4)C[C@]23O)cc1OC,x,x,x,n,x,x,x,x
CCOC(=O)c1c(-c2ccccc2)oc2ccc(OCC(O)CN(C)C)cc12 (stereo unspecified),n,n,n,x,x,x,x,x
O=C(Nc1ccc(N2CCCCC2)cc1)c1ccc([N+](=O)[O-])o1,n,n,x,n,x,x,x,x
c1ccc(Oc2cc(-c3ccccc3)ncn2)cc1,n,n,-93.3,n,n,98.0,n,98.4
COc1ccccc1C(=O)NC1CCCc2ccccc21 (stereo unspecified),n,n,n,x,x,x,x,x
O=C(NC1CCN(Cc2ccccc2)CC1)c1cccc(S(=O)(=O)Nc2ccc(SC(F)F)cc2)c1,n,n,x,n,x,x,x,x
O=S(=O)(c1cc(Br)ccc1Br)N1CCCCCC1,n,n,n,n,x,x,x,x
CC(C)c1ccc(CNC(=O)CCc2ccccc2)cc1,n,n,-89,n,n,96,n,97
CC1(C)CC(=O)C=C(c2ccc(-c3ccccc3)cc2)C1=O,x,x,x,n,x,x,x,x
CC[C@H](C)Cc1cn([C@@H](CCCCNC(=O)OC(C)(C)C)C(=O)NCCCCCCCCCCC(=O)N2CCN(C(=O)OC(C)(C)C)CC2)nn1,n,n,x,n,x,x,x,x
CN1CCN(c2ccc(NC(=O)c3cc4ccccc4o3)cc2)CC1,n,n,n,n,x,x,x,x
Cc1ccc(CNC(=O)CCc2ccccc2)cc1,n,n,-81,n,n,93,n,94
